Bioassay records as filed in PubChem.
The full list was thinned out, with hits kept by preference.
HIV RNase H inh-1 – blocks HIV-1 RNase H cleavage of RNA/DNA duplex | RT-RNase H RNA/DNA duplex cleavage, fluorescence | inhibition, % at 10 µM | 1.9% of 65,000 active | AID 565; in the data active = inhibition above about 50%
HIV RNase H inh-2 – confirmation of HIV-1 reverse transcriptase RNase H inhibitors | AID 651 | inhibition, % at 10 µM | shares compounds with HIV RNase H inh-1 | Recombinant RT RNase H, fluorescent RNA/DNA duplex cleavage | 39% of 1,000 active; in the data active = inhibition above about 48%; inconclusive = no clear call, values can overlap the other calls
Numbers without * were called inactive; ? = inconclusive.

SMILES	HIV RNase H inh-1	others
CC(C)CC(=O)Nc1ccccc1-c1nnn(CC(=O)N2CCOCC2)n1	-13.4
O=C(O)c1cccc(N2CCCC2)c1	3.3
CCOC(=O)Cn1c(=O)oc2cc(S(=O)(=O)Nc3ccc(F)cc3)ccc21	-6.8
O=C(NCc1ccco1)c1cc(-c2cccnc2)nc2ccccc12	5.4
Cc1cc(O)ccc1Nc1nc(-c2sc(N)nc2C)cs1	73.2*	HIV RNase H inh-2=49.1
COc1cccc(-c2nc(CS(=O)CC(=O)NCc3ccccc3Cl)c(C)o2)c1 (centres undefined)	-7.2
O=C(NCc1ccc(Cl)cc1)C1CCCN(S(=O)(=O)c2cnc[nH]2)C1 (centres undefined)	2.3
O=C1c2ccccc2C(=O)N1CCn1c(=O)oc2ccccc21	-30.2
CCn1c(N)c(C(=O)NCc2ccco2)sc1=S	-5.7
Cn1c(-c2ccc3c(c2)OCO3)cnc1NCc1cccc(Cl)c1	-2.2
O=C(Nc1ccccc1)N1CCC(c2nc(-c3ccc(S(=O)(=O)N4CCOCC4)cc3)no2)CC1	-10.1
CCOC(=O)c1c(C)n(C)c2ccc(OC)c(NC(=O)CN3CCN(C(=O)c4ccco4)CC3)c12	8.3
O=C(Nc1ccncc1)c1c(O)c2ccccc2n(Cc2ccccc2)c1=O	3.5
CCc1ccccc1NC(=O)CSc1nc2c(c(-c3ccco3)c1C#N)CCCC2	40.3
Cc1ccc(-c2ccc(/C=N/c3ncn[nH]3)o2)cc1Cl	-3.7
COc1ccc(-c2ccc(SCC(=O)N3CCCC3)nn2)cc1OC	89.6*	HIV RNase H inh-2=5.9
CCOC(=O)C1=C(C)N2C(=C(C#N)[C@@H]1c1ccc(C(=O)OC)cc1)SC[C@@]2(O)C(C)(C)C	13.4
O=c1c(O)c(-c2ccc(O)cc2O)oc2cc(O)cc(O)c12	74.7*	HIV RNase H inh-2=59.3*
CC/C(=C\C(=O)c1cccnc1)Nc1ccc(C)c(C)c1	-23.8
O=C(Cn1c(CN2CCCCC2)nc2ccccc2c1=O)NCc1ccco1	2.5
COc1ccc(C2CC(=O)N3CN(c4ccc(C)c(Cl)c4)CSC3=C2C#N)cc1 (centres undefined)	20.8
O=C(NCc1ccco1)N1c2ccccc2Sc2ccccc21	-54.8
CN=C1SC(CC(=O)Nc2cc(Cl)ccc2Cl)C(=O)N1C (centres undefined)	-20.7
COC(=O)c1nn(-c2c(C)n(C)n(-c3ccccc3)c2=O)cc1O	0.7
CCOC(=O)c1c(NC(=O)c2ccoc2C)sc2c1CCC2	10.8
SMILES	HIV RNase H inh-1	others
Cc1ccc2[nH]c(=O)c(CN(CCc3ccccc3)C(c3nnnn3Cc3ccco3)C(C)C)cc2c1 (centres undefined)	20.1
CC(C)Cn1c2c(c(O)c(C(=O)Nc3nccs3)c1=O)CCCC2	34.5
Cc1ccc(N(CC(=O)Nc2cccc(C)c2)S(=O)(=O)c2cccc3nonc23)cc1	66.8*	HIV RNase H inh-2=-2.7
CCCCN1C(=O)/C(=C2\SC(N3CCCCC3)=NC2=O)c2ccccc21	86.2*	HIV RNase H inh-2=25.0
COC(=O)Cn1cnc2c(nnn2-c2cccc(Cl)c2)c1=O	-3.7
Cn1c(-c2ccccc2)cc2c3no[n+]([O-])c3ccc21	-6.4
Cn1ccnc1C(O)c1cc(C(C)(C)C)c(O)c(C(C)(C)C)c1 (centres undefined)	1.8
CCSc1nnc(NC(=O)CSc2nnc(Cc3cccn3C)n2-c2ccc(C)cc2)s1	-4.8
N#Cc1c(C(F)(F)F)cc(-c2ccccc2)nc1SCc1nc(N)nc(N2CCOCC2)n1	-2.3
O=C(c1ccco1)N1CCC(c2nc(-c3ccc(F)cc3)no2)CC1	-7.0
Cc1cnc(NC(=O)c2c(O)c3cccc4c3n(c2=O)CCC4)s1	-6.2
O=C(c1cccnc1Nc1ccc2c(c1)CCC2)N1CCOCC1	83.8*	HIV RNase H inh-2=9.4
O=C(NCCCN1CCOCC1)c1cc2cc(Cl)cc(Cl)c2oc1=O	2.9
CCN(CC)S(=O)(=O)c1cc(Br)c(C)cc1OC	-72.2
CCCC(=O)N(C)c1nnc(-c2ccc(OC)cc2)s1	32.0
CCn1c(CNC(=O)c2ccc(OC)cc2)nnc1SCC(=O)c1ccccc1	4.1
Cc1ccc(-c2n[nH]c(=S)n2C)cc1	-8.9
COc1ccccc1N(O)C1CC(=O)N(c2ccc(F)cc2)C1=O (centres undefined)	62.8*	HIV RNase H inh-2=19.5
Cc1cc2c3nonc3ccc2n1-c1ccccc1	-78.5
Cc1ccc(CSc2nc3c(c(=O)[nH]2)C(c2ccncc2)C2=C(CCCC2=O)N3)cc1 (centres undefined)	59.3*	HIV RNase H inh-2=40.3
Cc1cc2ccccc2n1CCNC(=O)c1cccs1	-2.0
O=C1C(=O)N(CCCn2ccnc2)C(c2cccnc2)/C1=C(/O)c1ccc(F)cc1 (centres undefined)	-1.7
CCC(=O)Nc1cc(C)c(NC(=O)c2ccccc2OC)cn1	-30.6
COc1ccc2ccccc2c1C1CC(=O)N2CN(Cc3ccco3)CSC2=C1C#N (centres undefined)	6.4
Cc1csc(NC(=O)c2c(O)c3c(n(CC(C)C)c2=O)CCCC3)n1	63.7*	HIV RNase H inh-2=?
SMILES	HIV RNase H inh-1	others
O=C(Nc1ccc(-c2nc3ccccc3[nH]2)cc1)c1ccco1	-10.2
O=C(CCn1nnc2ccccc21)Nc1nnc(-c2ccccc2F)s1	5.8
COc1ccc(Cn2nnnc2C(c2ccccc2OC)N2CCC(C(N)=O)CC2)cc1 (centres undefined)	-0.2
COc1ccccc1N1C(=O)CC(Sc2ncccc2C(=O)O)C1=O (centres undefined)	13.8
CCCn1c2c(c(O)c(C(=O)Nc3nc(C)cs3)c1=O)CCCC2	-1.0
COc1ccc(NC(=O)c2cc3n(n2)C(C(F)(F)F)CC(c2ccco2)N3)cc1 (centres undefined)	6.1
O=C(Cn1cc2c(n1)CCCC2)N1CCc2ccccc21	-24.5
CC1=C(C#N)c2nc(N)c(C#N)c(C)c2/C1=C\c1ccccc1	-1.6
c1ccc2nc3c(nc2c1)c1ccccc1n3CCN1CCOCC1	-29.5
CCN(CC)S(=O)(=O)c1ccc(NC(=O)Cn2c(=O)oc3ccccc32)cc1	-7.1
CCn1c2ccccc2c2nc3cc(S(=O)(=O)N4CCOCC4)ccc3nc21	98.3*	HIV RNase H inh-2=52.1*
CCOC(=O)CNc1nnc(SCC(=O)OCC)[nH]c1=O	36.0
O=C1N[C@@H](Cc2cnc[nH]2)C(=O)N2CCC[C@@H]12	-10.8
COc1ccc(C2CC(=O)N3CN(Cc4ccco4)CSC3=C2C#N)cc1 (centres undefined)	19.6
CCOC(=O)c1sc(=S)n(CC)c1N	-9.6
Fc1ccc(-c2nnc3ccc(N4CCc5ccccc5C4)nn23)cc1	-23.0
CC1(C)Cc2c(c(-c3ccccc3)[nH]c(=O)c2C#N)CS1	3.5
CCC(Sc1nc2cc3c(cc2c(=O)n1Cc1ccco1)OCO3)C(=O)Nc1ccccc1OC (centres undefined)	6.3
O=C(N1CCC(O)(c2cccnc2)CC1)C12CC3CC(CC(C3)C1)C2	2.5
O=C(CSc1nnc(-c2ccc(F)cc2)o1)N1CCN(C(=O)c2ccco2)CC1	81.0*	HIV RNase H inh-2=31.7
Cc1cnc(C(=O)Nc2ccc(F)c(F)c2)cn1	50.8*	HIV RNase H inh-2=26.4
COc1ccc(Cl)cc1N1C(=O)C2CCCN2C1c1sccc1C (centres undefined)	-12.5
N#Cc1c(SCC(=O)Nc2nccs2)nc2c(c1-c1ccco1)CCCC2	82.1*	HIV RNase H inh-2=60.7*
COC(=O)c1oc2ccc(Br)cc2c1NC(=O)c1ccccc1	59.2*	HIV RNase H inh-2=76.1*
C=CCn1c(-c2ccccc2)n[nH]c1=S	7.4
CCc1ccc(NC(=O)CSc2nc3cc(C(=O)OC)ccc3c(=O)n2Cc2ccco2)cc1	59.1*	HIV RNase H inh-2=57.4*
CCS(=O)(=O)N1Cc2ccccc2CC1C(=O)N1CCN(c2cccc(C)c2C)CC1 (centres undefined)	24.1
O=C(NCc1ccc2c(c1)OCO2)c1ccc(C2SCC(=O)N2Cc2ccco2)cc1 (centres undefined)	10.2
CCCn1nnnc1SCC(=O)Nc1ccc(F)cc1	2.4
